The values below come from PubChem BioAssay (Tox21).

Inconclusive results are not listed. The source made the active and inactive calls. The call rests on the fitted dose curve.
On the % scale 0 is the no-effect control and ±100 the full control effect.

This assay deals with D(2) dopamine receptor (Homo sapiens) (UniProt P14416). Nature of the assay: Dopamine D2 receptor (DRD2) small molecule agonists, cell-based qHTS assay (AID 1963594). Further: nearly all actives have a fitted effect of over 35% in size. The conditions noted are these: HEK293-DRD2 cAMP HTRF, agonist mode, 30 min; series mostly up to 92.4 µM; activation: at the top concentration. The source says: National Center for Advancing Translational Sciences [NCATS]
D(2) dopamine receptor (Homo sapiens), sequence (P14416 whole entry, looked up): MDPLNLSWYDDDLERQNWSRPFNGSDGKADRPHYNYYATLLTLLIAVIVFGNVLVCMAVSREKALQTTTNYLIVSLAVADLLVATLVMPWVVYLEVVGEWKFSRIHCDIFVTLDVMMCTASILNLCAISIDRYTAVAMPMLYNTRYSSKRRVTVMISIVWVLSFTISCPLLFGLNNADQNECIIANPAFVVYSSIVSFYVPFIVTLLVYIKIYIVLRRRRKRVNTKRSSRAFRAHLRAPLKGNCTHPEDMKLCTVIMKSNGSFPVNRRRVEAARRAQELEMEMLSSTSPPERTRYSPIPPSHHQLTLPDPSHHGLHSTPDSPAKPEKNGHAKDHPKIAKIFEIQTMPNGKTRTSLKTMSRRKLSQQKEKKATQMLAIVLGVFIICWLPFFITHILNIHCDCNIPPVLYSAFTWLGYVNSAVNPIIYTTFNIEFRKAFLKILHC
Division of Preclinical Innovation [DPI]
U.S. Environmental Protection Agency [EPA]
National Institutes of Environmental Health Sciences [NIEHS]
National Toxicology Program [NTP]
U.S. Food and Drug Administration [FDA]
DRD2 is the D2 subtype of the dopamine receptor, which is coupled to Gi subtype of G protein-coupled receptor. This G protein-coupled receptor inhibits adenylyl cyclase activity. The DRD2-HEK293 cell line stably expressing D2 dopamine receptor can be used for screening agonists and antagonists of interactions between D2 and its ligands. The Hek293-DRD2 cAMP assay is based on HTRF technology. It measures changes of cAMP accumulation in response to Gi coupled GPCR activation or inhibition.
Tox21 Assay Protocol Summary:
DRD2-Hek293 cells were dispensed at 600 cells/3uL/well in 1536-well white plates using a Multidrop Dispenser. After the assay plates were incubated at a 37 C/5% CO2 incubator for 24 h, 1 uL of Ro20-1724 at final concentration of 0.1 mM was transferred to the assay plate by a Flying Reagent Dispenser. Following Ro20-1724 addition, 23 nL of compound dissolved in DMSO, positive controls or DMSO only was added to the assay plates via Wako pintool station. The assay plates were incubated at room temperature for 10 min. Next, 1 uL of NKH477 at 200nM was added into the plates. After the assay plates were incubated at room temperature for an additional 30 min, 2.5 ul/well of cAMP-d2 and 2.5 ul/well of anti-cAMP-cryptate were added respectively into the assay plates using a Flying Reagent Dispenser. The plates were incubated at room temperature for 1 h. The fluorescence intensity in the plates was measured at 340 nm excitation and 665 & 620 nm emission by an Envision plate reader.
On the technique in general: Quantitative high-throughput screening tests each substance at several concentrations.
For the compound `COc1c2ccoc2cc2oc(=O)ccc12`, the Potency result is “inactive”.
With `COC(OC)C(C)c1ccccc1` (stereo not given), the “activation” value was -5.16% (inactive).
For `CN(C)CCCNCCC#N`, the “activation” value was -0.954% (inactive).
The same measure, in the same setting: the value for `CCCc1ccc(N)cc1` was -5.7% (inactive).
In the case of `O=C(c1ccc(OCCN2CCCCC2)cc1)c1c(-c2ccc(O)cc2)sc2cc(O)ccc12`, the Potency result was “inactive”.
Turning to `O=S(=O)(O)CO`, the “activation” value was 0.228% (inactive).
Consider `O=C1CC[C@H](C(=O)N2CCCCC2)N1`, for which the “activation” value was 15.9% [at 42.5 µM] (inactive).
On the same count and under the same terms, to `CCCC(C)C(O)CC` (stereo not given) belongs -9.28% (inactive); to `CCOC(=O)c1ccc(O)c(O)c1`, 10.4% [at 42.5 µM] (inactive).
Same read-out and setting: the value for `CC(C)=O` was -0.402% (inactive).
Consider `OCC(CO)N[C@H]1C[C@](O)(CO)[C@@H](O)[C@H](O)[C@H]1O`, for which the “activation” value was -22.9% [at 42.5 µM] (inactive).
As to `C=CC(=O)OCCCCCCCC`, the “activation” value was 6.09% (inactive).
`CC(C)(C)c1ccc(C=O)cc1`: the “activation” value is 6.35% (inactive).
The same measure, in the same setting: to `CC(=O)c1cccc([N+](=O)[O-])c1` belongs -6.62% (inactive).
Still for that read-out and setting: to `CCCC(=O)CC` belongs 0.223% (inactive); to `CCOCCC(=O)OCC`, 0.446% (inactive).
Turning to `CCCCCCCCCCCCC(=O)O`, the “activation” value was 2.37% (inactive).
On the same count and under the same terms, to `Cn1cc(S(C)=O)c(=O)c2ccc(F)cc21` (stereo not given) belongs -12.3% [at 42.5 µM] (inactive).
Still for that read-out and setting: the value for `CC(C)[C@H]1CC[C@@H](C)CC1=O` was -0.253% (inactive); that for `COC(=O)c1ccccc1C(=O)O` was -10.4% (inactive).
Still for that read-out and setting: the value for `C=CCCCCCCCCCCCC` was 2.14% (inactive); that for `C=CCOCC(CO)(COCC=C)COCC=C` was -12.1% [at 42.5 µM] (inactive).
In the case of `CC(C)(C)c1ccc(S)cc1`, the “activation” value is -1.52% (inactive).
On the same count and under the same terms, the value for `O=C(O)CCc1ccccc1` was 2.34% (inactive); that for `O=C(O[C@@H](C(=O)O)[C@@H](OC(=O)c1ccccc1)C(=O)O)c1ccccc1` was 1.47% (inactive); that for `CC(S)C(=O)NCC(=O)O` (stereo not given) was 12.3% [at 42.5 µM] (inactive).
Still for that read-out and setting: the value for `CC(=O)OCC1=C(C(=O)O)N2C(=O)[C@@H](NC(=O)Cc3cccs3)[C@H]2SC1` was 13.3% [at 42.5 µM] (inactive); that for `C=CC(C)(CCC=C(C)C)OC=O` (stereo not given) was -0.575% (inactive); that for `CC/C=C\CCOC(=O)CC` was 0.128% (inactive).
Regarding `O=S(=O)(O)c1ccccc1`, the Potency entry is “inactive”.
Consider `COCC(C)OC(C)=O` (stereo not given), for which the “activation” value was -1.61% (inactive).
On the same count and under the same terms, to `COc1ccc2c(c1)CCCC2=O` belongs -5.98% [at 42.5 µM] (inactive).
For `NCCNCCN`, the Potency entry is “inactive”.
As to `COc1nc(C)nc(NC(=O)NS(=O)(=O)c2ccccc2OCCCl)n1`, the “activation” value is -1.13% (inactive).
In the case of `C[C@]12CCC(=O)C=C1CC[C@@H]1[C@@H]2[C@@H](O)C[C@@]2(C)[C@H]1CC[C@]2(O)C(=O)CO`, the Potency result was “inactive”.
`O=C1C=CC(=O)O1`: the “activation” value was 4.29% (inactive).
In the case of `NNC(=O)c1cccc(C(=O)NN)c1`, the “activation” value was -5.37% (inactive).
Take `CC(C)(C)c1nnc(NS(=O)(=O)c2ccc(N)cc2)s1`: the “activation” value was -11.5% [at 42.5 µM] (inactive).
Same read-out and setting: the value for `CCC(=O)OC` was 0.0125% (inactive).
In the case of `NS(=O)(=O)c1ccc(NC(=O)CCC(=O)O)cc1`, the “activation” value is 3.4% [at 42.5 µM] (inactive).
